In PubChem BioAssay (NCATS):
Several values for one entry are separate records, joined by “and”; a condition that tells them apart may be missing. Equal entries are not always repeated. A number with no mark means an inactive call. Results filed as inconclusive are left out. A call without a number means that no potency is given here. Activity calls are given as the source filed them. Unless noted, calls follow the shape of the dose curve; as a rule, active = well fitted curve in the direction sought with a large enough effect; inconclusive = small, poorly fitted or top-dose-only effect, or another doubt; inactive = no such curve, though single readings can be large; an effect the other way counts as inactive or inconclusive.

What was measured:
[1] = Cell Viability - BJ (AID 421; calls by dose curve;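 also: potency is read from the fitted curve at half-maximal effect; cells exposed to compound for 40 hours at 37 °C before readout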); conditions: BJ fibroblast viability, qHTS
Summary of the method: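 Luminescent ATP signal (CellTiter-Glo, 20 min at room temperature) served as the read-out of viable BJ cells after 40 hours of compound treatment. Responses were scaled between DMSO and 100 uM tamoxifen, and AC50 values were obtained by Hill modeling.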

[2] = Cell Viability - Jurkat (AID 426;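 active = dose-dependent loss of cell ATP signal giving a full or clear fitted curve, ranked by lower potency value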; also: potency is read from the fitted curve at half-maximal effect); conditions: qHTS
Summary of the method: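 Jurkat (clone E6-1, human T-cell leukemia) cells, 5000/well in complete medium, were exposed to compound for 40 hr at 37 °C. Viability was read as intracellular ATP by CellTiter-Glo luminescence; AC50 came from Hill fits of concentration-response data.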

[3] = Cell Viability - Hek293 (AID 427;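 active = compounds whose dose-response curve shows a full or clear partial loss of cell viability, called from curve shape rather than a numeric limit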;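 also: potency is read from the fitted curve at half-maximal effect; cells exposed to compound for 40 hours at 37 °C before reading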); conditions: qHTS
Summary of the method: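 Luminescent ATP read-out (CellTiter-Glo, 20 min RT) after 40 hr compound exposure at 37 °C in complete medium. Signal normalized to DMSO (basal) and 100 uM tamoxifen (100% inhibition); concentration-response fitted with the standard Hill equation to give AC50.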

[4] = Cell Viability - MRC5 (AID 434; calls by dose curve;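 also: potency is read from the fitted curve at half-maximal effect; potency reflects cytotoxicity seen as loss of intracellular ATP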); conditions: MRC5 lung fibroblast viability, qHTS
Summary of the method: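 MRC5 normal human lung fibroblasts (1500/well) were treated with compounds for 40 hr at 37 °C in complete medium, and viable cells were measured as intracellular ATP by CellTiter-Glo luminescence. AC50 came from Hill fits, normalized to DMSO and 100 uM tamoxifen.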

[5] = Cell Viability - SK-N-SH (AID 435; calls by dose curve;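 also: potency is read from the fitted curve at half-maximal effect; compound exposure lasted 40 h at 37 °C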); conditions: SK-N-SH neuroblastoma cell viability qHTS
Summary of the method: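 SK-N-SH neuroblastoma cells (1500/well) treated 40 h at 37 °C in complete medium; viability read as cellular ATP by CellTiter-Glo luminescence. Normalized to DMSO and 100 uM tamoxifen; AC50 from Hill fits of qHTS concentration-response.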

[6] = target: Mitogen-activated protein kinase 10 (Mus musculus) (UniProt Q61831); assay: JNK3 AlphaScreen Assay (AID 530; active = well fitted curve in either direction with a large enough effect, not every such curve was filed as active;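 also: kinase came from lysate of stimulated human HepG2 cells; signal reports phosphorylation of biotinylated GST-cJun 1-79 at Ser73 with 10 µM ATP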); conditions: JNK3 lysate, c-Jun phosphorylation; series mostly up to 57.1 µM
Summary of the method: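 JNK3 came from HepG2 lysates pre-activated with IL-1beta and TNF-alpha and phosphorylated biotinylated GST-cJun (1-79) at 10 uM ATP, pH 7.6, room temperature. Compounds were titrated. AlphaScreen signal used anti-phospho-cJun (Ser73) antibody.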

[7] = Cell Viability - H-4-II-E (AID 543); conditions: H-4-II-E rat hepatoma viability; series mostly up to 92.2 µM; also: nearly all actives have a fitted effect of over 35% in size; also: potency is read from the fitted curve at half-maximal effect
Summary of the method: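 Rat hepatoma H-4-II-E cells (1500/well) were plated, incubated 5 hr at 37 °C, then exposed to compounds for 40 hr at 37 °C. Cellular ATP was read by CellTiter-Glo luminescence; AC50 came from Hill-equation fits of concentration-response data.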

[8] = Cell Viability - SH-SY5Y (AID 544); conditions: SH-SY5Y neuroblastoma cell viability; series mostly up to 92.2 µM; also: nearly all actives have a fitted effect of over 55% in size; also: potency is read from the fitted curve at half-maximal effect
Summary of the method: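 Human neuroblastoma SH-SY5Y cells (1500/well) in complete medium were exposed to compounds for 40 hr at 37 °C; intracellular ATP was then quantified by CellTiter-Glo luminescence after 20 min at room temperature. AC50 came from Hill-equation concentration-response fits.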

[9] = Cell Viability - Mesenchymal (AID 546); conditions: mesenchymal cells viability, qHTS; activity change, negative = cytotoxicity: at 91.7 µM (top of the series);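 also: cells exposed to compound for 40 hours before reading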
Summary of the method: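 Normal human renal glomerulus-derived kidney mesenchymal cells, 1000 per well in complete medium, were treated with compounds for 40 hr at 37 °C. Viability was read as intracellular ATP by CellTiter-Glo luminescence; AC50 values came from Hill-equation fits of qHTS concentration-response data.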

[10] = Cellular Toxicity (caspase-3) HUV-EC-C (AID 656); conditions: HUV-EC-C cells, caspase-3 activation (apoptosis), vehicle = 0, 100 µM tamoxifen = 100%; series mostly up to 92.2 µM
Summary of the method: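 HUV-EC-C cells (1000/well) in complete medium, compound-treated 16 h at 37 °C; caspase-3/7 activity read by Caspase-Glo 3/7 luminescence. Normalized to DMSO (basal) and 100 uM tamoxifen (100%); AC50 from Hill-equation concentration-response fits.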

[11] = Cellular Toxicity (caspase-3) MRC-5 (AID 659); conditions: MRC-5 cells, luminescence, normalized: DMSO 0%, 10 µM staurosporine 100%; series mostly up to 91.7 µM
Summary of the method: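 Luminescence from caspase-cleaved aminoluciferin substrate (Caspase-Glo 3/7, 1 hr RT) reports caspase 3/7 activity in MRC-5 lung fibroblasts after 16 hr compound exposure. Normalized to DMSO basal and 10 uM staurosporine as 100%; AC50 from Hill fits.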

[12] = Cellular Toxicity (caspase-3) Mesangial (AID 660); conditions: mesangial cells, normalized: DMSO 0%, 100 µM tamoxifen 100%; series mostly up to 91.7 µM;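 also: cells exposed to compound for 16 h before the caspase read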
Summary of the method: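 Human renal glomerular mesangial cells (1000/well) were treated with compounds for 16 h at 37 °C in complete medium, then caspase 3/7 activity was read by Caspase-Glo luminescence. Data were normalized to DMSO and 100 uM tamoxifen; AC50 from Hill fits.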

[13] = Cellular Toxicity (caspase-3) Hek293 (AID 664); conditions: HEK293 caspase-3 activation, DMSO = 0%, 100 µM tamoxifen = 100%; series mostly up to 92.2 µM;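 also: cells exposed to compound for 16 h at 37 °C before readout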
Summary of the method: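 HEK293 cells were exposed to compounds in complete medium for 16 hr at 37 °C, then caspase-3/7 activity was read by Caspase-Glo 3/7 luminescence after 20 min at room temperature. Data normalized to DMSO and 100 uM tamoxifen; AC50 from Hill fits.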

[14] = Cellular Toxicity (caspase-3) N2a (AID 665); conditions: N2a cells, luminescence, normalized: DMSO 0%, 10 µM staurosporine 100%; series mostly up to 92.2 µM;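 also: compound exposure lasted 16 h at 37 °C before readout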
Summary of the method: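 Mouse N2a neuroblastoma cells (1500/well) were treated with compounds for 16 h at 37 °C, then caspase-3/7 activity was read by Caspase-Glo luminescence after 1 h at room temperature. Data were normalized to DMSO and 10 uM staurosporine; AC50 from Hill fits.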

[15] = Cellular Toxicity (caspase-3) NIH 3T3 (AID 666); conditions: NIH 3T3 caspase-3 activation, apoptosis/toxicity, 0% DMSO, 100% is 100 µM tamoxifen; series mostly up to 92.2 µM;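 also: caspase signal read after 16 h compound exposure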
Summary of the method: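 Mouse NIH 3T3 fibroblasts (1000 cells/well) were treated with compound for 16 hr at 37°C in complete medium; caspase-3/7 activity was read by Caspase-Glo luminescence. Normalized to DMSO and 100 uM tamoxifen; AC50 from Hill fits.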

[16] = Cellular Toxicity (caspase-3) Renal Proximal Tubule (AID 667); conditions: renal proximal tubule cells, primary cells freshly taken from rat, solvent-only wells 0%, staurosporine 100%; series mostly up to 91.7 µM;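 also: cells exposed to compound for 16 hours at 37 °C before detection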
Summary of the method: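 Freshly isolated primary rat kidney proximal tubule cells, 1000/well, treated 16 hr at 37 °C, then Caspase-Glo 3/7 luminescence after 1 hr. Normalized to DMSO and 10 uM staurosporine; AC50 from Hill fit.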

[17] = Cell Viability - LYMP1-002 - Assay at 16 hr (AID 948); conditions: LYMP1-002 lymphoblastoid cell viability; series mostly up to 92.2 µM; also: potency is read from the fitted curve at half-maximal effect
Summary of the method: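 LYMP1-002 human lymphoblastoid cells, 2500/well, were treated with compounds for 16 hr at 37 C in complete medium. Viability was read as intracellular ATP by CellTiter-Glo luminescence, and AC50 was derived from a Hill fit to concentration-response data.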

[18] = qHTS Assay for Identification of Small Molecule Inducers of Hypoxia Response (AID 2120; active = well fitted curve in the direction sought with a large enough effect in the signal ratio, with a control signal flat, not every such curve was filed as active; the % refers to the signal ratio); conditions: hypoxia response reporter cells, beta-lactamase ratio readout; series mostly up to 104 µM
Summary of the method: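 HRE-beta-lactamase reporter in CellSensor HRE-bla ME-180 cells, 2500 cells/well in Opti-MEM with 0.5% dialyzed FBS; compounds tested as titration series, 17 h at 37 degrees C. CCF4 substrate 2.5 h at room temperature; AC50 from 460/530 nm ratio.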

[19] = target: Peroxisome proliferator-activated receptor alpha (Homo sapiens) (UniProt Q07869); assay: qHTS assay for small molecule agonists of the peroxisome proliferator-activated receptor alpha (PPARalpha) signaling pathway (AID 651778); conditions: PathHunter PPARalpha complementation, chemiluminescence, 6 h; max response: active compounds read high
Summary of the method: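 Cells plated at 2,000/well and held overnight at 37 C, 5% CO2, then compound added by pin tool for 6 hr; after PathHunter detection reagent and 60 min at room temperature, chemiluminescence from enzyme complementation was read.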

[20] = qHTS assay for small molecule agonists of the antioxidant response element (ARE) signaling pathway measured by Nrf2-dependant transcriptional activity - cell viability counter screen (AID 720653; active = well fitted curve in the direction sought with a large enough effect in the repeat runs; an effect the other way counts as inactive or inconclusive); conditions: ARE-bla HepG2 viability, CellTiter-Glo ATP luminescence, 16 h; max response: active compounds read low
Summary of the method: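 ARE-bla HepG2 cells (2,000/well) rested 5 hrs at 37C/5% CO2, then exposed to compounds in DMSO for 16 hrs. Viability was read in the same wells as intracellular ATP by luminescence, 30 min at room temperature after reagent addition.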

Peroxisome proliferator-activated receptor alpha (Homo sapiens), sequence (Q07869 whole entry, looked up): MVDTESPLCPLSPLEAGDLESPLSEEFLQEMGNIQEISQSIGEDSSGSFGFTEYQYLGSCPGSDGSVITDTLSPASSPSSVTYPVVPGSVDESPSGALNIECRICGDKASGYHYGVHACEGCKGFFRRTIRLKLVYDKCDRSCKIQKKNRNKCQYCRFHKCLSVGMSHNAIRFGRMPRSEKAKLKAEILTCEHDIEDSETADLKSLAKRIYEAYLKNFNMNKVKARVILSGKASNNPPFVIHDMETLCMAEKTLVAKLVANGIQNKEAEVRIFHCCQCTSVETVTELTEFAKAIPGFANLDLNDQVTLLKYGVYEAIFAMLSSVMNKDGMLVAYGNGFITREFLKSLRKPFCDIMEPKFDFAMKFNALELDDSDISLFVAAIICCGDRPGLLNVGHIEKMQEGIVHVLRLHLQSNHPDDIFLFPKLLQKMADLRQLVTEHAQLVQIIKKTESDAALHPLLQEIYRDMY

| SMILES | Potency [1] | Potency [2] | Potency [3] | Potency [4] | Potency [5] | Potency [6] | Potency [7] | Potency [8] | activity change, negative = cytotoxicity [9] | outcome [10] | outcome [11] | outcome [12] | outcome [13] | outcome [14] | outcome [15] | outcome [16] | Potency [17] | outcome [18] | max response [19] | max response [20] |
| --- | --- | --- | --- | --- | --- | --- | --- | --- | --- | --- | --- | --- | --- | --- | --- | --- | --- | --- | --- | --- |
| CCO | > 92 µM | > 92 µM | > 92 µM | > 92 µM | > 92 µM | inactive | inactive | inactive | -1.16% | inactive | inactive | inactive | inactive | inactive | inactive | inactive | inactive | inactive | -0.991% | 7% |
| O=NO | > 92 µM | > 92 µM | > 92 µM | > 92 µM | > 92 µM | inactive | inactive | inactive | -3.1% and 3.16% | inactive | inactive | inactive | inactive | inactive | inactive | inactive | inactive | inactive | 0.744% and -3.6% | -5.36% and 6.29% |
| C=CC(=O)OCCOCCOCCOCCOC(=O)C=C | > 92 µM | 6.78 µM (active) and 12.4 µM (active) | 24.8 µM (active) and 28.8 µM (active) | 41.6 µM (active) | 10.9 µM (active) and 23.1 µM (active) | inactive | 20 µM (active) | 7.94 µM (active) and 12.6 µM (active) | -89.5% (active) and -83.9% (active) | inactive | inactive | inactive | inactive | inactive | inactive | inactive | 31.6 µM (active) | inactive | -0.0133% and -3.95% | -13% |
| COC(=O)c1ccc(C)cc1 | > 92 µM | > 92 µM | > 92 µM | > 92 µM | > 92 µM | inactive | inactive | inactive | -2.78% | inactive | inactive | inactive | inactive | inactive | inactive | inactive | inactive | inactive | 0.456% and 0.65% | 2.73% and -0.323% |
| CCC(C)c1ccccc1O (stereo not given) | > 92 µM | > 92 µM | > 92 µM | > 92 µM | > 92 µM | inactive | inactive | inactive | 1.63% and 2.6% | inactive | inactive | inactive | inactive | inactive | inactive | inactive | inactive | inactive | 4.33% and -1.41% and -1.75% | 15.2% and -6.24% and -8.74% |
| O=C(O)c1ccc(O)cc1O | > 92 µM | > 92 µM | > 92 µM | > 92 µM | > 92 µM | inactive | inactive | inactive | 5.57% and 9.36% | inactive | inactive | inactive | inactive | inactive | inactive | inactive | inactive | inactive | -2.85% and -4.3% | 4.94% and 4% |
| CCCCCCCCCCCCCCC1CO1 (stereo not given) | > 92 µM | > 92 µM | > 92 µM | > 92 µM | > 92 µM | inactive | inactive | inactive | 2.08% | inactive | inactive | inactive | inactive | inactive | inactive | inactive | inactive | inactive | -0.26% and -1.17% | -2.08% and 0.668% |
| COc1ccc2nc(N)sc2c1 | > 92 µM | > 92 µM | > 92 µM | > 92 µM | > 92 µM | inactive | inactive | inactive | -1.25% | inactive | inactive | inactive | inactive | inactive | inactive | inactive | inactive | inactive | -0.146% and -0.816% | -11.5% and -7.03% |
| Cc1ccc([N+](=O)[O-])c(C)c1 | > 92 µM | > 92 µM | > 92 µM | > 92 µM | > 92 µM | inactive | inactive | inactive | 1.9% | inactive | inactive | inactive | inactive | inactive | inactive | inactive | inactive | inactive | -4.28% and -0.811% | -3.32% and -3.26% |
| c1ccccc1 | > 92 µM | > 92 µM | > 92 µM | > 92 µM | > 92 µM | inactive | inactive | inactive | 7.51% and 0.0243% | inactive | inactive | inactive | inactive | inactive | inactive | inactive | inactive | inactive | -1.87% [middle of 4 runs] | -0.292% [middle of 4 runs] |
